Experimental data: PubChem BioAssay (EPA / NIEHS)
Where “and” joins values, the source holds several entries; their conditions need not be identical. Equal values may be shown once. Inconclusive results are not listed. Calls of active or inactive are those of the source. Rule for the calls: active = hit-call score of the fitted dose curve at least 0.9, where 1 is the maximum; inconclusive = response in the unintended direction; inactive = score below 0.9.

Columns and labels:
[1] = ATG_XTT_Cytotoxicity: Cytotoxicity Assessment in the Attagene TRANS-FACTORIAL HepG2 Assay (AID 2283584)
Method in brief: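 HepG2 human liver cells, transiently transfected with multiple GAL4-UAS reporter units, were dosed and read at 24 h by XTT as cell number. Loss of signal was fitted relative to DMSO negative control baseline.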

[2] = TOX21_p53_BLA_p2_viability: Viability Assessment in the Tox21 HCT-116 p53 Agonism Beta-lactamase Assay, Phase 2 (AID 2283591);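 note: compound exposure lasted 16 h at 37 °C; actives lower the ATP signal meaning cytotoxicity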
Method in brief: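 Cytotoxicity readout: CellTiter-Glo ATP luminescence, 30 min at room temperature, after the beta-lactamase read. Cells were HCT116 exposed 16 h at 37C to compounds pin-transferred at 217-fold dilution from DMSO stocks.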

[3] = target: Cellular tumor antigen p53 (Homo sapiens) (UniProt P04637); experiment: TOX21_p53_BLA_p2_ratio: Tox21 HCT-116 p53 Agonism Beta-lactamase Assay, Ratio, Phase 2 (AID 2283592)
Chain of Cellular tumor antigen p53 (Homo sapiens) (P04637 whole entry, looked up): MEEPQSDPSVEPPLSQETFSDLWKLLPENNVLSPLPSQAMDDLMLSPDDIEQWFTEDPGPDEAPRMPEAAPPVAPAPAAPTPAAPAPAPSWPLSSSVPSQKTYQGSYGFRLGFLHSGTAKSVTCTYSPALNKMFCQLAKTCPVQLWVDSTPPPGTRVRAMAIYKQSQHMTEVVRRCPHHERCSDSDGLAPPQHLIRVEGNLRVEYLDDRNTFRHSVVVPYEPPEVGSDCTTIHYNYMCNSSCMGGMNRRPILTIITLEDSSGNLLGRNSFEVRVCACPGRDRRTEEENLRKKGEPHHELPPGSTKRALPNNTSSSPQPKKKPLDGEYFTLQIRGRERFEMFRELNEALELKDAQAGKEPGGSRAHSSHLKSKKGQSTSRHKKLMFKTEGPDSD
Method in brief: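 Ratio endpoint: beta-lactamase cleavage of CCF4-AM, blue (460 nm) over green (530 nm). HCT116 reporter line; 16 h treatment, 37C; substrate 2 h RT.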

[4] = TOX21_p53_BLA_p4_viability: Viability Assessment in the Tox21 HCT-116 p53 Agonism Beta-lactamase Assay, Phase 4 (AID 2283597);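 note: hits lower the luminescence signal meaning cytotoxicity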
Method in brief: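 Cytotoxicity was inferred from loss of CellTiter-Glo luminescence. HCT116 cells had been dosed with compounds after 5 h plating, incubated 16 h at 37C and 5% CO2, and exposed to the CCF4-AM substrate for 2 h.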

[5] = TOX21_p53_BLA_p5_viability: Viability Assessment in the Tox21 HCT-116 p53 Agonism Beta-lactamase Assay, Phase 5 (AID 2283600)
Method in brief: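 Luciferase-coupled ATP quantitation of cells treated for 16 h (37C, 5% CO2) with test chemicals delivered in DMSO via a 217-fold dilution; 4000 cells/well; reagent incubated 30 min at room temperature before luminescence reading.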

[6] = target: Cellular tumor antigen p53 (Homo sapiens) (UniProt P04637); experiment: TOX21_p53_BLA_p3_ratio: Tox21 HCT-116 p53 Agonism Beta-lactamase Assay, Ratio, Phase 3 (AID 2283596)
Method in brief: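 Cells were seeded at 4000/well, rested 5 h at 37C, then dosed with DMSO compound solutions (217-fold dilution) for 16 h. CCF4-AM substrate was loaded for 2 h at room temperature, and the 460/530 nm emission ratio was fitted for gain of signal versus DMSO.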

[7] = target: Cellular tumor antigen p53 (Homo sapiens) (UniProt P04637); experiment: TOX21_p53_BLA_p5_ratio: Tox21 HCT-116 p53 Agonism Beta-lactamase Assay, Ratio, Phase 5 (AID 2283599)
Method in brief: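 Beta-lactamase reporter ratio (blue 460 nm over green 530 nm, 405 nm excitation) after 2 h CCF4-AM loading, in HCT-116 cells exposed 16 h at 37 C to compounds pinned at 217-fold dilution. Increases relative to DMSO baseline scored.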

[8] = TOX21_p53_BLA_p3_viability: Viability Assessment in the Tox21 HCT-116 p53 Agonism Beta-lactamase Assay, Phase 3 (AID 2283593);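 note: cells exposed to compound for 16 h before reading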
Method in brief: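 Cellular ATP was quantified by CellTiter-Glo luminescence, read after 30 min at room temperature. Beforehand, HCT116 cells (4000/well) received compound 5 h post-seeding, 217-fold diluted from DMSO, then incubated 16 h at 37C.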

[9] = target: Cellular tumor antigen p53 (Homo sapiens) (UniProt P04637); experiment: TOX21_p53_BLA_p4_ratio: Tox21 HCT-116 p53 Agonism Beta-lactamase Assay, Ratio, Phase 4 (AID 2283601)
Method in brief: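 Signal is the blue/green (460nm/530nm) ratio of cleaved versus uncleaved CCF4-AM substrate, read after 2 h substrate loading. Cells were HCT116 carrying the p53-responsive beta-lactamase reporter, dosed 16 h at 37C, 5% CO2; CellTiter-Glo measured in parallel.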

Measured: AC50

CCOC(=O)Nc1cccc(OC(=O)Nc2ccccc2)c1
inactive: [1] | [2] | [3] | [4] | [5]

CN(C)P(=O)(N(C)C)N(C)C
inactive: [1] | [2] | [3] | [6] | [4] | [7] | [5]

O=S(=O)(c1ccc(Cl)cc1)c1ccc(Cl)cc1
inactive: [1] | [2] | [3] | [8] | [6] | [7] | [5] | [9]

O=P(O)(O)CN(CP(=O)(O)O)CP(=O)(O)O
inactive: [1] | [2] | [8] | [6]

Nc1ncc([N+](=O)[O-])s1
inactive: [1] | [2] | [3] | [8] | [6] | [7] | [5]

O=[N+]([O-])c1c(Cl)c(Cl)cc(Cl)c1Cl
inactive: [1] | [2] | [3] | [8] | [6] | [7] | [5] | [9]

CC(=O)c1cc(C(C)(C)C)cc2c1CCC2(C)C
inactive: [1] | [2] | [3] | [8] | [6] | [7] | [5] | [9]

COc1ccc(C=O)cc1OC
inactive: [1] | [2] | [3] | [8] | [6] | [7] | [5]

Cc1cc(=O)[nH]o1
inactive: [1] | [2] | [3] | [7] | [5]

Nc1cccc(Cl)c1
inactive: [1] | [2] | [3] | [8] | [6] | [7] | [5] | [9]

CCC(C)c1cccc(C(C)CC)c1O (stereo not drawn)
inactive: [1] | [2] | [3] | [8] | [7] | [9]

ClC1=C(Cl)[C@]2(Cl)[C@H]3[C@H]([C@H]4C=C[C@H]3C4)[C@@]1(Cl)C2(Cl)Cl
inactive: [1] | [2] | [3] | [8] | [7] | [5] | [9]

ClCc1ccccn1
inactive: [1] | [2] | [3] | [7] | [5] | [9]

COc1cc2c(cc1OC)[C@@]13CCN4CC5=CCO[C@H]6CC(=O)N2[C@H]1[C@H]6[C@H]5C[C@H]43
inactive: [1] | [2] | [3] | [8] | [6] | [4] | [7] | [5] | [9]

O=C(CCl)CCl
inactive: [1] | [2] | [6] | [4] | [7] | [5] | [9]
active: [8] 19.3 µM and 22.3 µM
